The nature of assay [1]: ATG_NRF2_ARE_CIS: Attagene CIS-FACTORIAL HepG2 Assay for human Nuclear Factor Erythroid 2 Related Factor 2 (NFR2) response to Antioxidant Response Elements (ARE) (AID 2282992).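 As to AC50: reporter mRNA level measured by RT-PCR and capillary electrophoresis fluorescence.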 To be noted: HepG2 Attagene ARE/NRF2 reporter, transcription factor activity; actives raise or lower the signal. The essentials:
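Fluorescence intensity of reporter-specific cDNA fragments, separated by capillary electrophoresis, reflects mRNA induction in transfected HepG2 cells at 24 h. Activity is fitted bidirectionally, DMSO serving as baseline.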

A short description of assay [2]: ATG_Oct_MLP_CIS: Attagene CIS-FACTORIAL HepG2 Assay for human Octamer-Binding Transcription Factor (Oct) (AID 2282993). To be noted: HepG2 Attagene cis-factorial Oct reporter, mRNA; actives raise or lower the signal. The essentials: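 Transient MRTU transfection of HepG2 → 24 h compound treatment → RNA isolation, reverse transcription, PCR → 6-FAM primer extension, HpaI digest → capillary electrophoresis. Activity fitted both directions against DMSO.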

Assay [3] deals with Cellular tumor antigen p53 (Homo sapiens) (UniProt P04637). In words: ATG_p53_CIS: Attagene CIS-FACTORIAL HepG2 Assay for human p53 Transcription Factor (AID 2282994). To be noted: HepG2 p53 cis-element reporter, Attagene mRNA; actives raise or lower the signal. The essentials:
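Transiently transfected HepG2 (multiple cis reporter transcription units); exposure 24 h; reporter RNA via RT-PCR, 6-FAM extension, 2 h HpaI digest at 37 C, CE detection; DMSO baseline.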

Assay [4] is described as follows: BSK_3C_TissueFactor: BioMAP Diversity Plus: 3C Assay for Tissue Factor Biomarker Activity (AID 2282997). To be noted: BioMAP 3C HUVEC, tissue factor biomarker readout; actives raise or lower the signal. The essentials: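 Cells used were primary human umbilical vein endothelial cells. They were dosed with chemical, and after 24 h Tissue Factor was quantified by ELISA. Curves were fitted bidirectionally with DMSO as baseline.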

Assay [5] can be described thus: BSK_3C_uPAR: BioMAP Diversity Plus: 3C Assay for Urokinase-type plasminogen activator receptor (uPAR) Biomarker Activity (AID 2282998). To be noted: BioMAP 3C HUVEC, uPAR biomarker ELISA; actives raise or lower the signal. The essentials: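 ELISA readout of uPAR on human vascular endothelium (umbilical vein primary cells), taken 24 h after chemical dosing. Increases and decreases are both fitted relative to DMSO vehicle.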
Background: An ELISA detects its analyte on a solid surface through an enzyme-linked reagent.

A short description of assay [6]: BSK_3C_VCAM1: BioMAP Diversity Plus: 3C Assay for Vascular cell adhesion molecule 1 (VCAM1) Biomarker Activity (AID 2282999). To be noted: BioMAP 3C HUVEC, VCAM1 ELISA, cytokine-stimulated; actives raise or lower the signal. The essentials: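 Activity fitted in both directions relative to DMSO, with ELISA measurement of the surface marker on primary HUVEC (3C) at 24 h post-treatment; parallel SRB staining (0.1% SRB, TCA-fixed, 560 nm) flagged overt cytotoxicity.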

Assay [7] can be described thus: BSK_4H_Eotaxin3: BioMAP Diversity Plus: 4H Assay for Eotaxin 3 Biomarker Activity (AID 2283000).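 As to outcome: CCL26 protein level quantified by ELISA in parallel with SRB cytotoxicity check.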 The conditions noted are these: primary human endothelial cells (HUVEC); actives raise or lower the signal. The essentials:
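Endothelial primary cells (human umbilical vein) exposed to compound for 24 h. ELISA detection of Eotaxin-3.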

The target of assay [8] is human Peroxisome Proliferator-activated Receptor alpha (PPARa), PPARA (gene 5465) (UniProt Q07869). Briefly: ATG_PPARa_TRANS: Attagene TRANS-FACTORIAL HepG2 Assay for human Peroxisome Proliferator-activated Receptor alpha (PPARa) (AID 2283001; active = hit-call score of the fitted dose curve at least 0.9, where 1 is the maximum;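 as to AC50: potency for gain of reporter signal over DMSO so agonist or activator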). The essentials: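 Transfected HepG2 cells treated with test chemical for 24 h. RNA isolated, reverse-transcribed with oligo(dT), PCR-amplified, FAM-labelled and HpaI-digested. Fragments sized by capillary electrophoresis; gain-of-signal fit relative to DMSO.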

Read-out in assay [9]: Intercellular Adhesion Molecule 1 (ICAM1), ICAM1 (gene 3383)
Briefly: BSK_3C_ICAM1: BioMAP Diversity Plus: 3C Assay for Intercellular Adhesion Molecule 1 (ICAM1) Biomarker Activity (AID 2283003). The conditions noted are these: primary human endothelial cells (HUVEC); actives raise or lower the signal. The essentials:
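Using DMSO as baseline, bidirectional curve fitting was applied to ICAM-1 ELISA signals from HUVEC in the 3C system, measured 24 h after compound addition.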

Assay [10] has as its target human Retinoic Acid Receptor beta (RARb), RARB (gene 5915) (UniProt P10826). In words: ATG_RARb_TRANS: Attagene TRANS-FACTORIAL HepG2 Assay for human Retinoic Acid Receptor beta (AID 2283004; active = hit-call score of the fitted dose curve at least 0.9, where 1 is the maximum). The essentials: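 HepG2, transient MRTU transfection, NR–Gal4 chimera, 24 h treatment; RT-PCR plus CE fluorescence detection of reporter mRNA; gain of signal vs DMSO.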
Assay [11] can be described thus: BSK_3C_Proliferation: Cell Proliferation Assessment in the BioMAP Diversity Plus: 3C Assay (AID 2283006).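 As to AC50: potency may reflect either rise or fall in cell number versus DMSO.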 To be noted: primary human endothelial cells (HUVEC). The essentials:
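Measured here: sulforhodamine B (0.1%) staining of TCA-fixed sub-confluent umbilical vein endothelial cultures 48 h post-dosing, absorbance 560 nm. DMSO served as negative control and baseline; both signal gain and loss were modelled.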

Assay [12] addresses Peroxisome proliferator-activated receptor gamma (Homo sapiens) (UniProt P37231). In words: ATG_PPARg_TRANS: Attagene TRANS-FACTORIAL HepG2 Assay for human Peroxisome Proliferator-activated Receptor-gamma (PPARg) (AID 2283007; active = hit-call score of the fitted dose curve at least 0.9, where 1 is the maximum). The essentials: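 A TRANS-format multiplexed reporter assay measures activity of an exogenous chimeric NR-Gal4 protein in HepG2 cells. After 24 h of chemical exposure, reporter transcripts are amplified, fluorescently labelled and sized by capillary electrophoresis, with gain of signal scored against DMSO.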

Assay [13] concerns the target human Retinoic Acid Receptor gamma (RARg), RARG (gene 5916) (UniProt P13631). In words: ATG_RARg_TRANS: Attagene TRANS-FACTORIAL HepG2 Assay for human Retinoic Acid Receptor gamma (RARg) (AID 2283009; active = hit-call score of the fitted dose curve at least 0.9, where 1 is the maximum). The essentials: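 Gain-of-signal relative to DMSO is reported from fluorescent capillary electrophoresis of RT-PCR reporter products. These came from HepG2 cells expressing transfected RARg-GAL4 chimeras with UAS reporters, harvested 24 h after dosing.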

For assay [14], the target named is human RAR-related Orphan Receptor gamma (RORg), RORC (gene 6097) (UniProt P51449). In words: ATG_RORg_TRANS: Attagene TRANS-FACTORIAL HepG2 Assay for human RAR-related Orphan Receptor gamma (RORg) (AID 2283011; active = hit-call score of the fitted dose curve at least 0.9, where 1 is the maximum). The essentials:
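Activity is scored as increase in GAL4-UAS reporter mRNA over DMSO, detected by fluorescent RT-PCR and capillary electrophoresis in HepG2 cells transiently expressing a RORg-Gal4 chimera, 24 h after dosing.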

Assay [15] concerns the target Retinoic acid receptor RXR-alpha (Homo sapiens) (UniProt P19793). In words: ATG_RXRa_TRANS: Attagene TRANS-FACTORIAL HepG2 Assay for human Retinoid X Receptor alpha (RXRa) (AID 2283012; active = hit-call score of the fitted dose curve at least 0.9, where 1 is the maximum). The essentials:
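Chimeric NR-GAL4 trans-activation in HepG2, 24 h treatment; reporter transcripts quantified by fluorescence on capillary electrophoresis, analysed for upward change from DMSO.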

In assay [16] the target is human RAR-related Orphan Receptor beta (RORb), RORB (gene 6096) (UniProt Q92753). In words: ATG_RORb_TRANS: Attagene TRANS-FACTORIAL HepG2 Assay for human RAR-related Orphan Receptor beta (RORb) (AID 2283010; active = hit-call score of the fitted dose curve at least 0.9, where 1 is the maximum). The essentials: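 Multiplexed transcription-factor reporter assay: HepG2 cells transiently carrying NR-Gal4/GAL4-UAS constructs, 24 h treatment, mRNA quantified by RT-PCR plus capillary electrophoresis fluorescence; activity scored as induction over DMSO.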

Assay [17] has as its target Retinoic acid receptor alpha (Homo sapiens) (UniProt P10276). Briefly: ATG_RARa_TRANS: Attagene TRANS-FACTORIAL HepG2 Assay for human Retinoic Acid Receptor alpha (RARa) (AID 2283005; active = hit-call score of the fitted dose curve at least 0.9, where 1 is the maximum). The essentials: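 Reporter transcripts, measured by RT-PCR with fluorescent labeling and capillary electrophoresis after 24 h dosing, reflect activity of an exogenous human RARa–GAL4 fusion in transiently transfected HepG2. Fitted for increase relative to DMSO.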

Assay [18] has as its target Nuclear receptor subfamily 1 group I member 2 (Homo sapiens) (UniProt O75469). In words: ATG_PXR_TRANS: Attagene TRANS-FACTORIAL HepG2 Assay for human Pregnane X Receptor (PXR) (AID 2283008; active = hit-call score of the fitted dose curve at least 0.9, where 1 is the maximum). The essentials:
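Transient HepG2 transfectants carrying multiplexed reporter transcription units; PXR activity read through a Gal4 chimera. 24 h exposure. RT-PCR/CE fluorescence; upward curve fit referenced to DMSO.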

Drawing on PubChem BioAssay (EPA / NIEHS), this text covers outcome and AC50 for eight compounds.

Inconclusive results are not listed. Calls of active or inactive are those of the source. The calls were made as follows, unless noted: active = hit-call score of the fitted dose curve at least 0.9, where 1 is the maximum; inactive = score below 0.9.

human Retinoic Acid Receptor beta (RARb), RARB (gene 5915), sequence (P10826 whole entry, looked up, the tested form may be a part): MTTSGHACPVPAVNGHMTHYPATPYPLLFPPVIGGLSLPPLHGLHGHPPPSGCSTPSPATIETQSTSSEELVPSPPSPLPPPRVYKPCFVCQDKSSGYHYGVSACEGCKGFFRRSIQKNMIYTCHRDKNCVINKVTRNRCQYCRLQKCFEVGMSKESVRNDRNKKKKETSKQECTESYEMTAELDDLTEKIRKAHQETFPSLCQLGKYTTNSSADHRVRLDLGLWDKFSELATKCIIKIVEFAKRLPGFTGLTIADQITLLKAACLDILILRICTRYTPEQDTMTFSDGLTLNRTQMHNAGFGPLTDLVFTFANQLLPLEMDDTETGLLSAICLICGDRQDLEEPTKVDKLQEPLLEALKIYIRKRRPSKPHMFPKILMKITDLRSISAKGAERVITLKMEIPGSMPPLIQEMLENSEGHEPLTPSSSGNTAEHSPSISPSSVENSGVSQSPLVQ
human RAR-related Orphan Receptor beta (RORb), RORB (gene 6096), sequence (Q92753 whole entry, looked up, the tested form may be a part): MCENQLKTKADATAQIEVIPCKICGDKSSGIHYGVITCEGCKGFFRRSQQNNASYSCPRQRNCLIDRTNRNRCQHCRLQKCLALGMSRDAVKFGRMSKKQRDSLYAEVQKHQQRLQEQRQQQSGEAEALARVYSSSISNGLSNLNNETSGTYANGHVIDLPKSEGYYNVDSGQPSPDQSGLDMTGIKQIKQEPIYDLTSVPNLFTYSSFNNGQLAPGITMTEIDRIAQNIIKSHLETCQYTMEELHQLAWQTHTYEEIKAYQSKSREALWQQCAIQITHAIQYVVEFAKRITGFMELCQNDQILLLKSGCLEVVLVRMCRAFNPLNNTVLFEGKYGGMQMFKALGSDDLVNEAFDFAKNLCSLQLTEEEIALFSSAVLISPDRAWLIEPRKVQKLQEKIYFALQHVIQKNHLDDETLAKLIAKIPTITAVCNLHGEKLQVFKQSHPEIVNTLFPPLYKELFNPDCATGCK
human RAR-related Orphan Receptor gamma (RORg), RORC (gene 6097), sequence (P51449 whole entry, looked up, the tested form may be a part): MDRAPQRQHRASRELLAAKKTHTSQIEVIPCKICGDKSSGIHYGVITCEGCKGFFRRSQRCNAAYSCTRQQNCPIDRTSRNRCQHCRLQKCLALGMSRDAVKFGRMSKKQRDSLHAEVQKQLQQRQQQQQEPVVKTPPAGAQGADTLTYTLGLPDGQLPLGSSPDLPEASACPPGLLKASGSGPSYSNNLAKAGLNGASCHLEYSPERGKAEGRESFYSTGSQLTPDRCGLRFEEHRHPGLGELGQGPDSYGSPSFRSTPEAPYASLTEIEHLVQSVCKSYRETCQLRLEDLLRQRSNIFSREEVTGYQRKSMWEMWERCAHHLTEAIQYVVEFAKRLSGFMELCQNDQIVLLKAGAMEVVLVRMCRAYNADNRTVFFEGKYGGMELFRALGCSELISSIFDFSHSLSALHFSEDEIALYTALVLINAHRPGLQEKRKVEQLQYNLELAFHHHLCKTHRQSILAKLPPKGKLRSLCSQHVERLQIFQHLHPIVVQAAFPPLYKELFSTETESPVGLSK
Peroxisome proliferator-activated receptor gamma (Homo sapiens), sequence (P37231 whole entry, looked up, the tested form may be a part): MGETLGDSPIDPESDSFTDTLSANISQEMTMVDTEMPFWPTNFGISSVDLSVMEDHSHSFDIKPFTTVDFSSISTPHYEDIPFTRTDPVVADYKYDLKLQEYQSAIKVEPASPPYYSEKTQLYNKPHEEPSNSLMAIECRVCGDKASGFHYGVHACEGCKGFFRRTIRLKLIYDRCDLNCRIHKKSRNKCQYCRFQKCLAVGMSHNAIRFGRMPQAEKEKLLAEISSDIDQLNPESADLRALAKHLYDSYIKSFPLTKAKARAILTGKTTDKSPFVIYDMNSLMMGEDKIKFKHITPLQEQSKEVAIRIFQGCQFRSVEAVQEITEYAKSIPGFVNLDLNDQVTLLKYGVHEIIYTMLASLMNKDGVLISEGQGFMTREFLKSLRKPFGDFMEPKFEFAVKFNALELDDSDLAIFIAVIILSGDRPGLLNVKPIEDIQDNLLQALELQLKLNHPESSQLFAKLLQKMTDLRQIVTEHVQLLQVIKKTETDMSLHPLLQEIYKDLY
Retinoic acid receptor RXR-alpha (Homo sapiens), sequence (P19793 whole entry, looked up, the tested form may be a part): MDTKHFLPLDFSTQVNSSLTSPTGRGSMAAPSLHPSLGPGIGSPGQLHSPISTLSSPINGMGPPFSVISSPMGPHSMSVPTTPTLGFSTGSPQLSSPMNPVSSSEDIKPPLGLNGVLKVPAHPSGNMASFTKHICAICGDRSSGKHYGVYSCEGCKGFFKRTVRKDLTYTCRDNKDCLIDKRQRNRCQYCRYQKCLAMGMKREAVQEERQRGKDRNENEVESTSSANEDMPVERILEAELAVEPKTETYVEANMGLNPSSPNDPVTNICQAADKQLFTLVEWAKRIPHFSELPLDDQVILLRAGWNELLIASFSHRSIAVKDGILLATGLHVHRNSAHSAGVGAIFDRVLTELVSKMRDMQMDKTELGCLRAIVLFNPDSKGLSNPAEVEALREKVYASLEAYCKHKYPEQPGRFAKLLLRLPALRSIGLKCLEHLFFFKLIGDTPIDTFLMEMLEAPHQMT
human Retinoic Acid Receptor gamma (RARg), RARG (gene 5916), sequence (P13631 whole entry, looked up, the tested form may be a part): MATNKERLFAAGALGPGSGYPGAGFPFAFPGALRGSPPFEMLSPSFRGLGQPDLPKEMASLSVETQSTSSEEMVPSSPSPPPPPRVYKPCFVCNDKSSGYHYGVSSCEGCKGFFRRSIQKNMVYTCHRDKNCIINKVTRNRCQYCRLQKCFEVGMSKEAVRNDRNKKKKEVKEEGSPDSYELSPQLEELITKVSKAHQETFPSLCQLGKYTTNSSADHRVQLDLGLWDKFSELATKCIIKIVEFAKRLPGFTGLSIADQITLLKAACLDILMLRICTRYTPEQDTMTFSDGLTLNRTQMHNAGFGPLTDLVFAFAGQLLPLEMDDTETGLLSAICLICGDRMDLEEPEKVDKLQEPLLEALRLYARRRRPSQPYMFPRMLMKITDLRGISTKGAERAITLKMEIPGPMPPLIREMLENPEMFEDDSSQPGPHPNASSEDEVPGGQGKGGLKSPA
Cellular tumor antigen p53 (Homo sapiens), sequence (P04637 whole entry, looked up): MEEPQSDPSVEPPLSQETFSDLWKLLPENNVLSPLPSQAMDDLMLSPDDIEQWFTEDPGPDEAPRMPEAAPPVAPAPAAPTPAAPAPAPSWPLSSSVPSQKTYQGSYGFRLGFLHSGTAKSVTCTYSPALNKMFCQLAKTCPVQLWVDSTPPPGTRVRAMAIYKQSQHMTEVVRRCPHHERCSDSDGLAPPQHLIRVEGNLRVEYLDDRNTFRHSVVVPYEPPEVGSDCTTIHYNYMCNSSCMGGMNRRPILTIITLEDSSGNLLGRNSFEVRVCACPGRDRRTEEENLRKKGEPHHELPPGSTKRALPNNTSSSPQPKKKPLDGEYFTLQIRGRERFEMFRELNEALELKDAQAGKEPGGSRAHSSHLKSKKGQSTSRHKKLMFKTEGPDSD
human Peroxisome Proliferator-activated Receptor alpha (PPARa), PPARA (gene 5465), sequence (Q07869 whole entry, looked up, the tested form may be a part): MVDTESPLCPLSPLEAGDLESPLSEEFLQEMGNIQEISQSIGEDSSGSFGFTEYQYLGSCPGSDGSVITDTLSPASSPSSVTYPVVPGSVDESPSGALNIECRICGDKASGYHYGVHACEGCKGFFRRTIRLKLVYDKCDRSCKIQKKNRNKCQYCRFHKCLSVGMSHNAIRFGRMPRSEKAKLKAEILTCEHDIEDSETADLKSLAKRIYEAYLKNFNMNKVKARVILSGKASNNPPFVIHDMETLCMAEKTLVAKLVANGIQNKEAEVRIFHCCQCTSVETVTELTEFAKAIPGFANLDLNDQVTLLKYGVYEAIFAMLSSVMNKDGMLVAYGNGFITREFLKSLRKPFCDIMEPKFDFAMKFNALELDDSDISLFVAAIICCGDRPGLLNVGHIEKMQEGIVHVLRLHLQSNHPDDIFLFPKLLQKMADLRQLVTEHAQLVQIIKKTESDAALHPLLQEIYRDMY
Nuclear receptor subfamily 1 group I member 2 (Homo sapiens), sequence (O75469 whole entry, looked up, the tested form may be a part): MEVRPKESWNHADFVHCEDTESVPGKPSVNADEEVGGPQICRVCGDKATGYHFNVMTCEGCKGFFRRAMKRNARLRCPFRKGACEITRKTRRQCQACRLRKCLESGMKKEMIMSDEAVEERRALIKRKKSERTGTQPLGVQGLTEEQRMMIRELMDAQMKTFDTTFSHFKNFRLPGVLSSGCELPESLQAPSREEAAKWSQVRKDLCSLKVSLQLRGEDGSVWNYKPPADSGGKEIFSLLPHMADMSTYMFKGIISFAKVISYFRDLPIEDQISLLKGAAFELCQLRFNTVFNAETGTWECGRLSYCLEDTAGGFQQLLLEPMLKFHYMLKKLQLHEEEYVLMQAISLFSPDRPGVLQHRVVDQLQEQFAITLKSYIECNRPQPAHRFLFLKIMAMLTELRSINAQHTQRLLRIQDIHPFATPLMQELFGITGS
Retinoic acid receptor alpha (Homo sapiens), sequence (P10276 whole entry, looked up, the tested form may be a part): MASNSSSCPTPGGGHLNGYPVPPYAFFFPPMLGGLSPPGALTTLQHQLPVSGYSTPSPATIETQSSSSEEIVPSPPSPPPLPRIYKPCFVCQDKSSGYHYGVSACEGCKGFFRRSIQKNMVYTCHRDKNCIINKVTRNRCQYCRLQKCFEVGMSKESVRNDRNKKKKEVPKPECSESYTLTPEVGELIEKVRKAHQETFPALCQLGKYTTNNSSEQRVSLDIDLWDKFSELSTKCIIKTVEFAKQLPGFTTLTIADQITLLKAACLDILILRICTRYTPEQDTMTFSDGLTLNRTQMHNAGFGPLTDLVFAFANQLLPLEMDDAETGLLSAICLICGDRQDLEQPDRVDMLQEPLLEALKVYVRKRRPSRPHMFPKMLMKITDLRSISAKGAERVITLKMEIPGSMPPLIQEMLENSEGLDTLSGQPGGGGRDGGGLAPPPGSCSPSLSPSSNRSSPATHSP

For the compound `CC[C@H]1CC[C@H](NCc2cc3c(cc2OC)[C@H]2C[C@H]2C(=O)N3C)[C@H](c2ccccc2)N1`, the call in assay [1], in assay [4], in assay [5], in assay [6], in assay [7] and in [8] was inactive. Also, the outcome in assay [9], in [10], in assay [12], in assay [13], in assay [14] and in assay [15] was inactive. Moreover, the concentration at half-maximal activity (AC50) (usually the concentration giving half of the maximal activity seen) in assay [2] is 64.3 µM (active); in assay [3], 100 µM (active); in assay [11], 28.6 µM (active).

With `CCCN(C1CCN(C(=O)C2CCNCC2)CC1)[C@@H]1CCc2ccc(OC)cc2C1`, the AC50 is 26.2 µM (active) in [1]; 178 µM (active) in [2]; 155 µM (active) in [3]; 146 µM (active) in assay [8]; 100 µM (active) in assay [12]. Moreover, the result in assay [4], in assay [5], in assay [6], in assay [7], in assay [9] and in assay [11] was inactive. Also, the outcome in assay [13] and in assay [15] was inactive.

`CCCCC(CC)COC(=O)CCCCCCCCC(=O)OCC(CC)CCCC` (configuration not stated): the outcome in assay [1], in assay [2], in assay [3], in [4], in assay [5] and in [6] was inactive. Also, the outcome in assay [7], in assay [8], in assay [9], in [12], in assay [16] and in assay [14] was inactive. Also, the compound was called inactive in assay [15].

Consider `COc1ccc(/C=C/S(=O)(=O)NC(=O)c2ccc(C)cc2Cl)cc1`, for which the result in assay [1], in assay [2], in assay [3], in [4], in assay [5] and in assay [6] was inactive. Besides, the outcome in assay [7], in [8], in [9], in assay [16], in [14] and in assay [15] was inactive. For the same compound, the half-maximal activity concentration (AC50) in assay [11] was 7.08 µM (active); in assay [12], 23.7 µM (active).

Take `C1N2CN3CN1CN(C2)C3`: the outcome in [1], in [2], in [3], in [4], in assay [5] and in assay [6] was inactive. In addition, the outcome in [7], in [8], in assay [9], in assay [17], in [12] and in assay [15] was inactive.

As for `COc1cccc(-c2ccc(/C=C\CN3CCCCCC3)cc2Cl)c1`, the concentration at half-maximal activity (AC50) in assay [1] was 9.89 µM (active); in assay [2], 11 µM (active); in assay [4] it was 31.5 µM (active); in [5], 24.3 µM (active); in assay [6], 33.1 µM (active); in assay [7] it was 28 µM (active). Also, the AC50 in [9] is 33.5 µM (active); in [11] it was 14.2 µM (active); in assay [18], 4.81 µM (active). In addition, the compound was called inactive in assay [3], in assay [8], in assay [12], in [14] and in assay [15].

For the compound `CC(C)=CCCC(C)CCO` (configuration not stated), the AC50 in [1] is 134 µM (active); in assay [8], 65.5 µM (active); in assay [12], 42.6 µM (active). Besides, the outcome in [2], in assay [3], in [4], in assay [5], in assay [6] and in [7] was inactive. In addition, the result in [9], in assay [10], in assay [11], in assay [18] and in [16] was inactive.

Turning to `O=C(O)CC(O)C(=O)O` (configuration not stated), the result in [1], in assay [2], in assay [3], in assay [4], in assay [5] and in assay [6] was inactive. For the same compound, the result in assay [7], in assay [8], in assay [9], in assay [10], in [13] and in assay [15] was inactive.
